Source: PubChem BioAssay (NCATS)
Inconclusive results are not listed. Activity calls are given as the source filed them. Unless noted, calls follow the shape of the dose curve; as a rule, active = well fitted curve in the direction sought with a large enough effect; inconclusive = small, poorly fitted or top-dose-only effect, or another doubt; inactive = no such curve, though single readings can be large; an effect the other way counts as inactive or inconclusive.

Tests used:
[1] = Cell Viability - BJ (AID 421; calls by dose curve;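 also: potency is read from the fitted curve at half-maximal effect; cells exposed to compound for 40 hours at 37 °C before readout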); conditions: BJ fibroblast viability, qHTS
Summary of the method: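 Luminescent ATP signal (CellTiter-Glo, 20 min at room temperature) served as the read-out of viable BJ cells after 40 hours of compound treatment. Responses were scaled between DMSO and 100 uM tamoxifen, and AC50 values were obtained by Hill modeling.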

[2] = Cell Viability - Jurkat (AID 426;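 active = dose-dependent loss of cell ATP signal giving a full or clear fitted curve, ranked by lower potency value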;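 also: potency is read from the fitted curve at half-maximal effect; cells exposed to compound for 40 hours at 37 °C before ATP read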); conditions: qHTS
Summary of the method: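 Seed 5000 Jurkat E6-1 cells/well; add compound; incubate 40 hr at 37 °C; add CellTiter-Glo; wait 20 min at room temperature; read luminescence. Fit concentration-response with Hill equation for AC50.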

[3] = Cell Viability - HepG2 (AID 433; calls by dose curve;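 also: potency is read from the fitted curve at half-maximal effect; potency for ATP loss meaning cytotoxicity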); conditions: qHTS
Summary of the method: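 HepG2 hepatocellular carcinoma cells (1500/well) were treated with compounds for 40 h at 37 °C in complete medium; intracellular ATP was read by CellTiter-Glo luminescence. Data were normalized to DMSO and 100 uM tamoxifen, and AC50 came from Hill fits.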

[4] = Cell Viability - MRC5 (AID 434; calls by dose curve;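 also: potency is read from the fitted curve at half-maximal effect; potency reflects cytotoxicity seen as loss of intracellular ATP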); conditions: MRC5 lung fibroblast viability, qHTS
Summary of the method: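 MRC5 normal human lung fibroblasts (1500/well) were treated with compounds for 40 hr at 37 °C in complete medium, and viable cells were measured as intracellular ATP by CellTiter-Glo luminescence. AC50 came from Hill fits, normalized to DMSO and 100 uM tamoxifen.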

[5] = Cell Viability - SK-N-SH (AID 435; calls by dose curve;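 also: potency is read from the fitted curve at half-maximal effect; compound exposure lasted 40 h at 37 °C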); conditions: SK-N-SH neuroblastoma cell viability qHTS
Summary of the method: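 SK-N-SH human neuroblastoma cells (1500/well) were exposed to compounds in complete medium for 40 h at 37 °C, and intracellular ATP was then measured by CellTiter-Glo luminescence. AC50 was taken from Hill fits, normalized to DMSO and 100 uM tamoxifen.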

[6] = Cell Viability - N2a (AID 540); conditions: N2a mouse neuroblastoma cell viability; at 92.2 µM (top of the series);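 also: plate controls were DMSO alone for no effect and tamoxifen control for full effect; nearly all actives have a fitted effect of over 45% in size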
Summary of the method: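 First, 1500 N2a cells per well incubate 5 hr at 37 °C; next, compounds are added and incubated 40 hr at 37 °C; finally CellTiter-Glo is added and luminescence read after 20 min, with AC50 derived by Hill modeling.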

[7] = Cell Viability - NIH 3T3 (AID 541); conditions: NIH 3T3 cell viability, qHTS; at 92.2 µM (top of the series);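 also: plate controls were DMSO alone for no effect and tamoxifen positive control for full effect; nearly all actives have a fitted effect of over 25% in size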
Summary of the method: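 AC50 values reflect concentration-dependent loss of intracellular ATP in NIH 3T3 cells after 40 hr treatment in complete culture medium, quantified by luciferase-based luminescence.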

[8] = Cell Viability - HUV-EC-C (AID 542); conditions: HUV-EC-C endothelial cell viability, qHTS; also: potency is read from the fitted curve at half-maximal effect; nearly all actives have a fitted effect of over 35% in size
Summary of the method: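 Decrease in cellular ATP, quantified by luciferase luminescence, reflects toxicity in normal human vascular endothelial HUV-EC-C cells given compound for 40 hr in complete culture medium. Values are AC50s from concentration-response curves.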

[9] = Cell Viability - H-4-II-E (AID 543); conditions: H-4-II-E rat hepatoma viability; also: potency is read from the fitted curve at half-maximal effect; nearly all actives have a fitted effect of over 35% in size
Summary of the method: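 Here, cytotoxicity is measured in the rat hepatoma line H-4-II-E as loss of intracellular ATP after 40 hr compound treatment, detected by luciferase luminescence.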

[10] = Cell Viability - SH-SY5Y (AID 544); conditions: SH-SY5Y neuroblastoma cell viability; also: potency is read from the fitted curve at half-maximal effect; nearly all actives have a fitted effect of over 55% in size
Summary of the method: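 Cytotoxicity is scored as a concentration-dependent fall in intracellular ATP in human SH-SY5Y cells treated 40 hr in complete culture medium. Potency is expressed as AC50 from a Hill equation fit.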

[11] = Cell Viability - Renal Proximal Tubule (AID 545); conditions: renal proximal tubule cells viability, primary cells of rat origin; at 91.7 µM (top of the series);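 also: 0% = DMSO only and -100% = 100 µM tamoxifen; nearly all actives have a fitted effect of over 40% in size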
Summary of the method: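 Primary rat renal proximal tubule cells (1000/well) were treated with compounds for 40 hr at 37 °C in complete medium. Intracellular ATP was measured by CellTiter-Glo luminescence, and AC50 values came from Hill-equation fits of concentration-response data.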

[12] = Cell Viability - Mesenchymal (AID 546); conditions: mesenchymal cells viability, qHTS;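 also: potency is read from the fitted curve at half-maximal effect; cells exposed to compound for 40 hours before reading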
Summary of the method: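 Normal human renal glomerulus-derived kidney mesenchymal cells, 1000 per well in complete medium, were treated with compounds for 40 hr at 37 °C. Viability was read as intracellular ATP by CellTiter-Glo luminescence; AC50 values came from Hill-equation fits of qHTS concentration-response data.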

[13] = Cellular Toxicity (caspase-3) HepG2 (AID 654);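 also: cells exposed to compound for 16 hours before reading; 0% = DMSO alone and 100% = caspase signal from 100 µM tamoxifen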
Summary of the method: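 qHTS, HepG2, 1500 cells/well, complete medium; cpd 16 h 37 °C; Caspase-Glo 3/7, 20 min RT; lum. Norm: DMSO vs 100 uM tamoxifen; AC50 Hill fit.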

[14] = Cellular Toxicity (caspase-3) Jurkat (AID 655);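 also: cells exposed to compound for 16 h at 37 °C before reading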
Summary of the method: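 Jurkat cells (5000/well) in complete medium were treated with compounds for 16 hr at 37 °C, then Caspase-Glo 3/7 luminescence was read after 20 min at room temperature. Data normalized to DMSO (basal) and 100 uM tamoxifen (100%); AC50 from Hill fit.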

[15] = Cellular Toxicity (caspase-3) HUV-EC-C (AID 656);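 also: 0% = DMSO basal and 100% = 100 µM tamoxifen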
Summary of the method: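 HUV-EC-C endothelial cells, 1000/well, were pre-incubated 5 hr at 37°C, then exposed to compounds for 16 hr at 37°C. Caspase-Glo 3/7 luminescence was read after 20 min at room temperature. AC50 came from Hill fits, normalized to DMSO and 100 uM tamoxifen.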

[16] = Cellular Toxicity (caspase-3) SHSY5Y (AID 657)
Summary of the method: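 SH-SY5Y human neuroblastoma cells (1500/well) were treated with compounds for 16 h at 37 °C, then Caspase-Glo 3/7 luminescence was read after 1 h at room temperature. Data normalized to DMSO and 10 uM staurosporine; AC50 from Hill fits.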

[17] = Cellular Toxicity (caspase-3) BJ (AID 658);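 also: 0% = DMSO basal and 100% = 10 µM staurosporine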
Summary of the method: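 Luminescent aminoluciferin-substrate cleavage reports caspase 3/7 activity in normal human BJ fibroblasts after 16 hr compound exposure at 37 °C. Normalized to DMSO (basal) and 10 uM staurosporine (100%); AC50 from Hill fit of concentration-response.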

[18] = Cellular Toxicity (caspase-3) MRC-5 (AID 659);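 also: 0% = DMSO basal and 100% = 10 µM staurosporine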
Summary of the method: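 Luminescence from caspase-cleaved aminoluciferin substrate (Caspase-Glo 3/7, 1 hr RT) reports caspase 3/7 activity in MRC-5 lung fibroblasts after 16 hr compound exposure. Normalized to DMSO basal and 10 uM staurosporine as 100%; AC50 from Hill fits.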

[19] = Cellular Toxicity (caspase-3) Mesangial (AID 660);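 also: combined caspase 3 and 7 activity read by Caspase-Glo luminescence; cells exposed to compound for 16 h before the caspase read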
Summary of the method: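 Concentration-response qHTS: compound-induced rise in caspase 3/7 luminescence in human mesangial cells after 16 h, normalized to DMSO and 100 uM tamoxifen controls.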

[20] = Cellular Toxicity (caspase-3) SK-N-SH (AID 661);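 also: 0% = DMSO basal and 100% = 10 µM staurosporine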
Summary of the method: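 Caspase 3/7 activation is measured as a luminescence increase from aminoluciferin released by substrate cleavage in SK-N-SH cells after 16 hr compound treatment; values are AC50 from concentration-response curves.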

[21] = Cellular Toxicity (caspase-3) H-4-II-E (AID 663);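 also: cells exposed to compound for 16 hr before readout; 0% = DMSO basal and 100% = 100 µM tamoxifen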
Summary of the method: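 Luminescence from caspase-cleaved aminoluciferin substrate, read 20 min after reagent addition, reports caspase 3/7 activation in rat H-4-II-E cells after 16 hr compound exposure. Normalized to DMSO (basal) and 100 uM tamoxifen (100%); AC50 from Hill fits.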

[22] = Cellular Toxicity (caspase-3) Hek293 (AID 664);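 also: cells exposed to compound for 16 h at 37 °C before readout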
Summary of the method: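 Activation of caspase-3/7 is measured as increased luminescence from cleaved peptide-aminoluciferin substrate in HEK293 cells treated 16 hours at 37 °C. AC50 values come from Hill-equation fits of concentration-response data.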

[23] = Cellular Toxicity (caspase-3) N2a (AID 665);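 also: compound exposure lasted 16 h at 37 °C before readout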
Summary of the method: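 Plated mouse neuroblastoma N2a cells received titrated compounds for 16 h in complete medium. Caspase activity was then detected with a peptide-aminoluciferin luminescent reagent.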

[24] = Cellular Toxicity (caspase-3) NIH 3T3 (AID 666);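 also: 0% = DMSO basal and 100% = 100 µM tamoxifen stimulation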
Summary of the method: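 Concentration-response qHTS in NIH 3T3 mouse fibroblasts scores caspase-3/7 activation as rising luminescence after 16 hr compound exposure. Signals are scaled between DMSO-only and 100 uM tamoxifen.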

[25] = Cell Viability - LYMP2-001 (AID 921); conditions: LYMP2-001 lymphoblastoid cell viability; also: potency is read from the fitted curve at half-maximal effect; nearly all actives have a fitted effect of over 70% in size
Summary of the method: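 Human lymphoblastoid cells (Coriell), 2500 per well, were preincubated 5 hr at 37 C, then exposed to compounds in complete medium for 24 hr at 37 C. Cellular ATP was read by CellTiter-Glo luminescence; AC50 from Hill fits of concentration-response data.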

[26] = MultiTox-Fluor Cytotoxicity Assay - LYMP1-001 - Dead Cells (AID 946);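 also: 0% = DMSO and 100% = tetraoctylammonium bromide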
Summary of the method: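 AC50 from Hill fit of concentration-response; data normalized to DMSO (basal) and 15 uM tetraoctylammonium bromide (100%). LYMP1-001 lymphoblastoid cells, 2500/well, 16 hr compound at 37 C; dead-cell protease fluorescence, Ex/Em 485/520.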

[27] = Cell Viability - LYMP1-002 - Assay at 16 hr (AID 948); conditions: LYMP1-002 lymphoblastoid cell viability; also: potency is read from the fitted curve at half-maximal effect
Summary of the method: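 Human lymphoblastoid cells (LYMP1-002), 2500/well, were preincubated 5 hr at 37 C, then exposed to compounds for 16 hr at 37 C in complete medium. Cellular ATP was read by CellTiter-Glo luminescence after 30 min at room temperature; AC50 from Hill fits.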

[28] = MultiTox-Fluor Cytotoxicity Assay - LYMP1-002 - Dead Cells (AID 960);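 also: 0% = DMSO and 100% = tetraoctylammonium bromide; nearly all actives have a fitted effect of over 60% in size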
Summary of the method: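 Acute cytotoxicity in a human lymphoblastoid line is scored as rising dead-cell protease signal after 16 hr exposure at 37 C, measured fluorometrically (485/520).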

[29] = MultiTox-Fluor Cytotoxicity Assay - LYMP1-003 - Dead Cells (AID 961);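 also: 0% = DMSO and 100% = tetraoctylammonium bromide; nearly all actives have a fitted effect of over 70% in size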
Summary of the method: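 Human lymphoblastoid LYMP1-003 cells (2500/well) were treated with compounds for 16 hr at 37 C in complete medium. Dead-cell protease release was read by bis-AAF-R110 fluorescence (Ex/Em 485/520). AC50 came from Hill fits, normalized to DMSO and 15 uM tetraoctylammonium bromide.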

[30] = MultiTox-Fluor Cytotoxicity Assay - LYMP1-003 - Live Cells (AID 962); conditions: LYMP1-003 lymphoblastoid cells, MultiTox-Fluor live-cell protease fluorescence; also: potency is read from the fitted curve at half-maximal effect
Summary of the method: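 Cells plated at 2500 per well and incubated 5 hr; compounds added and incubated 16 hr at 37 C; MultiTox-Fluor reagent added for 60 min at room temperature; fluorescence of liberated AFC measured at 405/510 nm.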

[31] = Cell Viability - LYMP1-003 - Assay at 24 hr (AID 963); conditions: LYMP1-003 lymphoblastoid cell viability; also: potency is read from the fitted curve at half-maximal effect
Summary of the method: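 Acute toxicity in LYMP1-003 lymphoblastoid cells: 24 hr compound treatment at 37 C, ATP measured with CellTiter-Glo after 30 min at room temperature. AC50 derived by fitting the Hill equation to qHTS titrations.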

[32] = Cell Viability - LYMP1-003 - Assay at 40 hr (AID 964); conditions: LYMP1-003 lymphoblastoid viability; also: potency is read from the fitted curve at half-maximal effect; nearly all actives have a fitted effect of over 60% in size
Summary of the method: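 This qHTS cytotoxicity screen treats human lymphoblastoid cells (LYMP1-003) with compounds for 40 hr and quantifies cellular ATP via luciferase luminescence.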

[33] = Cell Viability - LYMP2-003 (AID 965); conditions: LYMP2-003 lymphoblastoid cell viability;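 also: potency is read from the fitted curve at half-maximal effect; cells exposed to compounds for 24 h before reading; nearly all actives have a fitted effect of over 50% in size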
Summary of the method: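 Human lymphoblastoid cells (2500/well) were pre-incubated 5 hr at 37 C, then exposed to compounds over a concentration range for 24 hr at 37 C. Intracellular ATP was read by CellTiter-Glo luminescence; AC50 came from Hill-equation fits.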

[34] = Cell Viability - LYMP2-004 (AID 966); conditions: LYMP2-004 lymphoblastoid cell viability, qHTS; also: potency is read from the fitted curve at half-maximal effect; nearly all actives have a fitted effect of over 65% in size
Summary of the method: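 Acute toxicity is scored as a concentration-dependent drop in intracellular ATP, quantified by luciferase luminescence, in human lymphoblastoid cells exposed to compound for 24 hr. AC50 derives from Hill-equation modelling.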

[35] = Cell Viability - LYMP2-005 (AID 967); conditions: LYMP2-005 lymphoblastoid cell viability; also: potency is read from the fitted curve at half-maximal effect
Summary of the method: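 CellTiter-Glo luminescence (cellular ATP) read-out; LYMP2-005 lymphoblastoid cells, 2500/well, 5 h pre-incubation, then 24 h compound exposure at 37 C in complete medium. Tetraoctylammonium bromide positive control; AC50 by standard Hill fit.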

[36] = Cell Viability - LYMP2-009 (AID 968); conditions: LYMP2-009 lymphoblastoid cell viability; also: potency is read from the fitted curve at half-maximal effect; nearly all actives have a fitted effect of over 55% in size
[37] = Cell Viability - LYMP2-011 (AID 969); conditions: LYMP2-011 lymphoblastoid cells viability; also: potency is read from the fitted curve at half-maximal effect; nearly all actives have a fitted effect of over 60% in size
Summary of the method: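 Acute toxicity is scored as a concentration-dependent drop in intracellular ATP of a human lymphoblastoid line after 24 hr treatment. Values are AC50s modeled with the Hill equation.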

[38] = Cell Viability - LYMP2-013 (AID 970); conditions: LYMP2-013 lymphoblastoid cells viability; also: potency is read from the fitted curve at half-maximal effect; nearly all actives have a fitted effect of over 55% in size
Summary of the method: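 Acute toxicity was measured in human lymphoblastoid cells (2500/well) exposed to compound titrations for 24 hr, with ATP luminescence (CellTiter-Glo) as read-out and AC50 fitted by Hill equation.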

[39] = Cell Viability - LYMP2-015 (AID 971); conditions: LYMP2-015 lymphoblastoid cell viability; also: potency is read from the fitted curve at half-maximal effect; nearly all actives have a fitted effect of over 55% in size
Summary of the method: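 Acute toxicity was scored as a concentration-dependent drop in intracellular ATP in lymphoblastoid cells after 24 hr compound exposure in complete medium. Detection used CellTiter-Glo luciferase luminescence.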

O=C1c2c(O)ccc([N+](=O)[O-])c2C(=O)c2c([N+](=O)[O-])ccc(O)c21
inactive: outcome [13] | outcome [14] | outcome [15] | outcome [16] | outcome [17] | outcome [18] | outcome [19] | outcome [20] | outcome [21] | outcome [22] | outcome [23] | outcome [24] | outcome [26] | outcome [28] | outcome [29]
active: Potency [1] 28.5 µM | Potency [2] 25.8 µM | Potency [3] 27.4 µM | Potency [4] 30.1 µM | Potency [5] 28.8 µM | activity change, negative = cytotoxicity [6] -111% | activity change, negative = cytotoxicity [7] -139% | Potency [8] 31.6 µM | Potency [9] 31.6 µM | Potency [10] 25.1 µM | activity change, negative = cytotoxicity [11] -107% | Potency [12] 31.6 µM | Potency [25] 50.1 µM | Potency [27] 39.8 µM | Potency [30] 50.1 µM | Potency [31] 39.8 µM | Potency [32] 39.8 µM | Potency [33] 31.6 µM | Potency [34] 31.6 µM | Potency [35] 39.8 µM | Potency [36] 31.6 µM | Potency [37] 39.8 µM | Potency [38] 50.1 µM | Potency [39] 31.6 µM
